Measurements published in PubChem BioAssay (Tox21).
Where “and” joins values, the source holds several entries; their conditions need not be identical. Equal entries are not always repeated. Results filed as inconclusive are left out. Where a call stands in place of a potency, no number is given. Some compounds were tested as several samples or in several runs, with calls that do not always agree. Calls of active or inactive are those of the source. Unless noted, the call rests on the fitted dose curve; in most records, active means well fitted curve in the direction sought with a large enough effect in the repeat runs; inconclusive means weak or mixed curves; inactive means no such curve, though single readings can be large; an effect the other way counts as inactive or inconclusive.

Legend:
[1] = molecular target: Acetylcholinesterase (Homo sapiens) (UniProt P22303); assay: Acetylcholinesterase (AChE) small molecule antagonists: colormetric cell-based qHTS assay (AID 1347395; calls by dose curve; further: nearly all actives have a fitted effect of over 30% in size; further: potency means the concentration at half of the fitted maximal effect); settings: SH-SY5Y cells AChE activity, colorimetric (Ellman); series mostly up to 115 µM
Chain of Acetylcholinesterase (Homo sapiens) (P22303 whole entry, looked up): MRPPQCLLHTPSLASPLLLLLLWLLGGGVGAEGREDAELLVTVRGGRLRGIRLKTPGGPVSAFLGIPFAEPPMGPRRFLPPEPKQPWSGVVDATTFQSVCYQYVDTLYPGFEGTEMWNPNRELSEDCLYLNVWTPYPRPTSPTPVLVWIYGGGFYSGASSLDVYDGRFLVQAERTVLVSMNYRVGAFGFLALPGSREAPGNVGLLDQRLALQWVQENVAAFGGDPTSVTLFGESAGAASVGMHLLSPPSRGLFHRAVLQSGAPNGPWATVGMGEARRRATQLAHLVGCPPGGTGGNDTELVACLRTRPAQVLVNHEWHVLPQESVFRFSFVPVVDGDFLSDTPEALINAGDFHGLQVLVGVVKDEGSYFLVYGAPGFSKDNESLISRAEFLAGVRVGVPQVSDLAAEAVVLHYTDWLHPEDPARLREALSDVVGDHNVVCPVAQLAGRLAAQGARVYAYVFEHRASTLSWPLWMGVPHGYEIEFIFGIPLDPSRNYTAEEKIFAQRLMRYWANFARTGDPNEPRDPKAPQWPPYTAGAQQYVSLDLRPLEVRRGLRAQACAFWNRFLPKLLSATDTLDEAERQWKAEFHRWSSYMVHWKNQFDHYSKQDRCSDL
In short: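 Neuroblastoma line SH-SY5Y supplied the enzyme; cells were preincubated with compound for 30 min at 37 C and 5% CO2. Acetylthiocholine with DTNB was then added for 90 min at 37 C, and thiocholine was measured by colour.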

[2] = molecular target: Acetylcholinesterase (Homo sapiens) (UniProt P22303); assay: Acetylcholinesterase (AChE) small molecule antagonists: enzyme-based qHTS assay (AID 1347397; calls by dose curve; further: nearly all actives have a fitted effect of over 55% in size); settings: Potency: AChE enzyme activity inhibition; series mostly up to 115 µM
In short: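 Absorbance-based detection of thiocholine with DTNB served as the read-out. Recombinant human AChE was exposed to compound for 30 min at RT before a 10 min RT incubation with acetylthiocholine.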

[3] = molecular target: Acetylcholinesterase (Homo sapiens) (UniProt P22303); assay: Acetylcholinesterase (AChE) small molecule antagonists: fluorescence cell-based qHTS assay (AID 1347398; calls by dose curve; further: nearly all actives have a fitted effect of over 50% in size; further: potency means the concentration at half of the fitted maximal effect); settings: SH-SY5Y cells; Potency: AChE activity; series mostly up to 115 µM
In short: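 Fluorimetric cell-based assay: intact SH-SY5Y cells, 30 min compound preincubation at 37 C, acetylthiocholine substrate with thiol probe Thiolite Green, 40 min RT development, fluorescence 490/520 nm.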

[4] = molecular target: Acetylcholinesterase (Homo sapiens) (UniProt P22303); assay: Acetylcholinesterase (AChE) small molecule antagonists: enzyme-based qHTS assay with human liver microsomes (AID 1347399; calls by dose curve; further: nearly all actives have a fitted effect of over 60% in size; further: potency means the concentration at half of the fitted maximal effect); settings: Potency: qHTS inhibition; series mostly up to 115 µM
In short: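 Recombinant human AChE (50 mU/mL in the enzyme mix) and human liver microsomes (0.25 mg/mL final) were preincubated with compound and NADPH (0.25 mg/mL final) for 30 min at 37 C. Acetylthiocholine/DTNB was then added; thiocholine was read colorimetrically after 10 min at room temperature.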

[5] = molecular target: Cytochrome P450 2D6 (Homo sapiens) (UniProt P10635); assay: Cytochrome P450 Family 2 Subfamily D Member 6 (CYP2D6) small molecule antagonists: luciferase reporter qHTS assay (AID 1671196); settings: P450-Glo CYP2D6 enzyme assay, luciferin luminescence, 1 h; series mostly up to 115 µM; further: nearly all actives have a fitted effect of over 50% in size; further: potency means the concentration at half of the fitted maximal effect
Chain of Cytochrome P450 2D6 (Homo sapiens) (P10635 whole entry, looked up): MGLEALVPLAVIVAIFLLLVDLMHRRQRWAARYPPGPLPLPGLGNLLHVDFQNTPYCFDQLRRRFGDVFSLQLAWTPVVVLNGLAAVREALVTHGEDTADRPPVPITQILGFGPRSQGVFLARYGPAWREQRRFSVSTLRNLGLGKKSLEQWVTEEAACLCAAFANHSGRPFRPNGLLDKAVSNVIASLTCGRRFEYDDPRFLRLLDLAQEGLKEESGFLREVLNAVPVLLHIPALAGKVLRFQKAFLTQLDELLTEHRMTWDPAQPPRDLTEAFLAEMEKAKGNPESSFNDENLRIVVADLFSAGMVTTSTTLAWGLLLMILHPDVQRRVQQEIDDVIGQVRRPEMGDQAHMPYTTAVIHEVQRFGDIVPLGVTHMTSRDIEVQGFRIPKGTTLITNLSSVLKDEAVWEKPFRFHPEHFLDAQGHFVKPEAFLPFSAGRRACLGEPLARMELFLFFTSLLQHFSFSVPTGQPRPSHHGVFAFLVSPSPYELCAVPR
In short: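 Cell-free P450-Glo system: CYP2D6 with proluciferin substrate was pre-incubated with compound for 10 min, then reacted with NADPH regeneration for 1 h at room temperature. Luciferin product was detected after 20 min, and data were reported as relative luminescence units.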

[6] = molecular target: Cytochrome P450 2C19 (Homo sapiens) (UniProt P33261); assay: Cytochrome P450 Family 2 Subfamily C Member 19 (CYP2C19) small molecule antagonists: luciferase reporter qHTS assay (AID 1671197); settings: P450-Glo CYP2C19 enzyme, luciferin luminescence, 1 h; series mostly up to 115 µM; further: nearly all actives have a fitted effect of over 65% in size; further: potency means the concentration at half of the fitted maximal effect
Chain of Cytochrome P450 2C19 (Homo sapiens) (P33261 whole entry, looked up): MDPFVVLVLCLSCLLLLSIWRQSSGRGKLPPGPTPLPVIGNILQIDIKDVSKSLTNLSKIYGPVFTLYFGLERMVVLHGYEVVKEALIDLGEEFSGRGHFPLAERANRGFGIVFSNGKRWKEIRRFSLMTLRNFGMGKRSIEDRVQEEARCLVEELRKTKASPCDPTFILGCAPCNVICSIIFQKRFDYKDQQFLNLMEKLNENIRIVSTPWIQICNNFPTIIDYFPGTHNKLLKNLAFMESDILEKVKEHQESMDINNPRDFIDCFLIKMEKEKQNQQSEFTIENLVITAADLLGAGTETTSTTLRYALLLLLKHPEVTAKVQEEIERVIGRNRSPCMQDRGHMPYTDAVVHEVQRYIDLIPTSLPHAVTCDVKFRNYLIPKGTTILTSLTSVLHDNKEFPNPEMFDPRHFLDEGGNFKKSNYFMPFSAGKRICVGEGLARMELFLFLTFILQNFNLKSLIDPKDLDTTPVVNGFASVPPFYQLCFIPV
In short: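 Relative luminescence units recorded 20 min after the detection reagent stopped a 1 h, 37C CYP2C19 reaction on proluciferin substrate, which was started by NADPH regeneration following 10 min room-temperature compound preincubation; ketoconazole positive control.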

[7] = molecular target: Cytochrome P450 1A2 (Homo sapiens) (UniProt P05177); assay: Cytochrome P450 Family 1 Subfamily A Member 2 (CYP1A2) small molecule antagonists: luciferase reporter qHTS assay (AID 1671199); settings: P450-Glo CYP1A2 enzyme, luciferin luminescence, 1 h; series mostly up to 115 µM; further: nearly all actives have a fitted effect of over 50% in size; further: potency means the concentration at half of the fitted maximal effect
Chain of Cytochrome P450 1A2 (Homo sapiens) (P05177 whole entry, looked up): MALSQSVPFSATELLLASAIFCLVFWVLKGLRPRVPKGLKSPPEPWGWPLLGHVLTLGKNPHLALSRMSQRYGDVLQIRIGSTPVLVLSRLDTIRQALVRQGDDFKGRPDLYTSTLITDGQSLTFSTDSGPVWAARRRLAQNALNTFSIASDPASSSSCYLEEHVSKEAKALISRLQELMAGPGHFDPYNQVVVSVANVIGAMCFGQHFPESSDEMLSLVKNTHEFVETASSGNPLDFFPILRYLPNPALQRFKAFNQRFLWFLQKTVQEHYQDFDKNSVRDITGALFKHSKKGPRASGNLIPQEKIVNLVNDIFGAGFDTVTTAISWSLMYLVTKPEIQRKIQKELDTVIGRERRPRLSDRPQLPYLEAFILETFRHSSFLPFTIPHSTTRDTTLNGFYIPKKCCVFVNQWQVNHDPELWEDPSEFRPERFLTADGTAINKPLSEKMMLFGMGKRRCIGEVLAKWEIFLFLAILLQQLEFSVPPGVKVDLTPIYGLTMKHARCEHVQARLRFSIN
In short: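 P450-Glo CYP1A2 enzyme–proluciferin substrate mix with compound 10 min at room temperature, then NADPH regeneration 1 h at room temperature. Luciferin detection reagent added, luminescence read after 20 min; furafylline positive control.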

[8] = molecular target: Voltage-gated inwardly rectifying potassium channel KCNH2 (Homo sapiens) (UniProt Q12809); assay: Human Ether-a-go-go-Related Gene (hERG) channel small molecule antagonists: fluorescence cell-based qHTS assay (AID 1671200); settings: hERG-U2OS cells, FluxOR thallium flux fluorescence; series mostly up to 76.8 µM; further: nearly all actives have a fitted effect of over 50% in size; further: potency means the concentration at half of the fitted maximal effect
Chain of Voltage-gated inwardly rectifying potassium channel KCNH2 (Homo sapiens) (Q12809 whole entry, looked up): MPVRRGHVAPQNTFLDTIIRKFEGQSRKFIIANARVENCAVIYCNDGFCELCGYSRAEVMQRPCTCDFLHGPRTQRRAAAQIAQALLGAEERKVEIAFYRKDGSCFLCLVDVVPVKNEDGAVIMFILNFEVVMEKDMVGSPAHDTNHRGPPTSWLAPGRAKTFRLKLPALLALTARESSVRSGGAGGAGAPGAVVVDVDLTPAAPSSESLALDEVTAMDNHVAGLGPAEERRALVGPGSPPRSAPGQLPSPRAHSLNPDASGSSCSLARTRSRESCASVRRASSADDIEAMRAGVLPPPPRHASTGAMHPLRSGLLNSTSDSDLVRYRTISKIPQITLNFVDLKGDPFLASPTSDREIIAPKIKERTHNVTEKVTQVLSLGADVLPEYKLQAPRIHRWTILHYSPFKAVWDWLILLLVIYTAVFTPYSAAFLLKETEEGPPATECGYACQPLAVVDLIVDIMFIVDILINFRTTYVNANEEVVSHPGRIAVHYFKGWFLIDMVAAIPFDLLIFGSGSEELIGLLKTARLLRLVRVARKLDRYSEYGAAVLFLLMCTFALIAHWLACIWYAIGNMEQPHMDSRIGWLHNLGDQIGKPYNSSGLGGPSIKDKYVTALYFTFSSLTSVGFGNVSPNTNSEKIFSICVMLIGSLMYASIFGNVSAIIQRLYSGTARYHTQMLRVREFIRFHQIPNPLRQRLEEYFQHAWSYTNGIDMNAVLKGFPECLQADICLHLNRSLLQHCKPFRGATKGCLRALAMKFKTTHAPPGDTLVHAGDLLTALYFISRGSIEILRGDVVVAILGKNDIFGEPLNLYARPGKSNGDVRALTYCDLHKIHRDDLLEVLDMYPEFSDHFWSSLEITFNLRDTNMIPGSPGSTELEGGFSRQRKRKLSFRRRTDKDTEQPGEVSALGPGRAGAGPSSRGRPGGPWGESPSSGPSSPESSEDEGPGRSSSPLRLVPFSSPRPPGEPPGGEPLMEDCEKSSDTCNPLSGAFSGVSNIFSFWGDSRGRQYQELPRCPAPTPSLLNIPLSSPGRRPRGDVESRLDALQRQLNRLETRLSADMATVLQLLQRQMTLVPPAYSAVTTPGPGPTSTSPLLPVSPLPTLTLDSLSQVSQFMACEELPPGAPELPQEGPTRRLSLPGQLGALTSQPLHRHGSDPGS
In short: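 Measured: Tl+ flux via fluorescence (480/540 nm) in hERG-expressing U2OS cells after 1 h dye loading at room temperature.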

[9] = molecular target: Cytochrome P450 3A4 (Homo sapiens) (UniProt P08684); assay: Cytochrome P450 Family 3 Subfamily A Member 4 (CYP3A4) small molecule antagonists: luciferase reporter qHTS assay (AID 1671201); settings: P450-Glo CYP3A4 enzyme, luciferin luminescence, 1 h; series mostly up to 115 µM; further: nearly all actives have a fitted effect of over 50% in size; further: potency means the concentration at half of the fitted maximal effect
Chain of Cytochrome P450 3A4 (Homo sapiens) (P08684 whole entry, looked up): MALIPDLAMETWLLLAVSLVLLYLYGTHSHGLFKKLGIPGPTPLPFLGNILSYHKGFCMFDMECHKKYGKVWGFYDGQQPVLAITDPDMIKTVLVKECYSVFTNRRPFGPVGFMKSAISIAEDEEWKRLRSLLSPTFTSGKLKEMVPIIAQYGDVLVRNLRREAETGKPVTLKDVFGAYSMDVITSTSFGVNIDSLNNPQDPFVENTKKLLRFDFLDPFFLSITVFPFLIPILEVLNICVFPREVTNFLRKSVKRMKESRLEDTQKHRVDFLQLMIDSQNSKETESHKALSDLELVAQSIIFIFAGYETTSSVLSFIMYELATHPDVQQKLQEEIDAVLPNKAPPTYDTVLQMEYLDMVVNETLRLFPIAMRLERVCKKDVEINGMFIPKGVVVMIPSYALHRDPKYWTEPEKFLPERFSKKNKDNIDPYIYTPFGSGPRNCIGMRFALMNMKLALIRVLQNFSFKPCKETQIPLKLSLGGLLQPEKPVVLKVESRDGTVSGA
In short: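 Setup: enzyme-substrate mix, compound pin transfer, 10 min RT. Reaction: NADPH regeneration solution, 1 h RT. Readout: detection reagent stops turnover, luminescence measured after 20 min, expressed in relative luminescence units.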

[10] = molecular target: Cytochrome P450 2C9 (Homo sapiens) (UniProt P11712); assay: Cytochrome P450 Family 2 Subfamily C Member 9 (CYP2C9) small molecule antagonists: luciferase reporter qHTS assay (AID 1671198); settings: P450-Glo CYP2C9 enzyme assay, luciferin luminescence; series mostly up to 115 µM; further: nearly all actives have a fitted effect of over 50% in size; further: potency means the concentration at half of the fitted maximal effect
Chain of Cytochrome P450 2C9 (Homo sapiens) (P11712 whole entry, looked up): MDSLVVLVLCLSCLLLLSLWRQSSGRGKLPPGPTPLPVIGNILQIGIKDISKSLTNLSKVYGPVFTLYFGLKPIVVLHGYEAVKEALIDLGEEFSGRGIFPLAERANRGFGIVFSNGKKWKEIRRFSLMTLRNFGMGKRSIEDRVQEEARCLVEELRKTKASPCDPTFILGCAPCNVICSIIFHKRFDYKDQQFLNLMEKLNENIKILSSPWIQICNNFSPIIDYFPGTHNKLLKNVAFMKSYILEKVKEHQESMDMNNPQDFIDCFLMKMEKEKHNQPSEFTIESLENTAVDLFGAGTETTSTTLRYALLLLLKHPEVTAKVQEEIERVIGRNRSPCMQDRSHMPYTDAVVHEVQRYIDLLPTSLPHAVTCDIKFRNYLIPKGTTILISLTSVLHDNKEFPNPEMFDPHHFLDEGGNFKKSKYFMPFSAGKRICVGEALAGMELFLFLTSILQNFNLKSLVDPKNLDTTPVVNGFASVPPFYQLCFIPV
In short: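 Enzyme-substrate mix preincubated with compound 10 min at room temperature; reaction started with NADPH regeneration solution, 1 h 37C. Luminescent luciferin product read after 20 min detection reagent.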

SMILES	Potency [1]	Potency [2]	Potency [3]	Potency [4]	Potency [5]	Potency [6]	Potency [7]	Potency [8]	Potency [9]	Potency [10]
O=C(O)c1cc(Oc2ccc(C(F)(F)F)cc2Cl)ccc1[N+](=O)[O-]	inactive	inactive	inactive	inactive	inactive	inactive and 71 µM (active)	inactive	inactive	inactive	–
CN(C)C(=O)Cl	inactive	inactive	inactive	inactive	inactive	inactive	inactive	inactive	inactive	–
O=C(O)C1C(C(=O)O)C2(Cl)C(Cl)=C(Cl)C1(Cl)C2(Cl)Cl (centres undefined)	inactive	inactive	inactive	inactive	inactive	–	inactive	inactive	inactive	inactive
CCOc1ccc(N)cc1	inactive	inactive	inactive	inactive	31.8 µM (active) and 39.9 µM (active)	40 µM (active) and inactive	35.7 µM (active)	inactive	inactive	–
CN(C)NC(=O)CCC(=O)O	inactive	inactive	–	inactive	inactive	inactive	inactive	inactive	inactive	inactive
Nc1ccc([As](=O)(O)O)cc1	inactive	inactive	–	inactive	inactive	inactive	inactive	inactive	34.6 µM (active) and inactive	–
CN(C)C(=O)C(c1ccccc1)c1ccccc1	inactive	inactive	inactive	inactive	inactive	–	inactive	inactive	inactive	–
CCOP(=S)(OCC)Oc1cc(C)nc(C(C)C)n1	31.9 µM (active) and 71 µM (active) and inactive	inactive	35.8 µM (active) and 56.4 µM (active)	inactive and 8.71 µM (active)	inactive	56.7 µM (active) and 502 nM (active) and 692 nM (active)	6.33 µM (active) and 4.07 µM (active)	inactive	–	35.8 µM (active) and 2.83 µM (active) and 2.45 µM (active)
Sc1ccccc1	inactive	inactive	inactive	inactive	inactive	–	–	inactive	inactive	32.2 µM (active) and 31.9 µM (active) and 56.4 µM (active)
CNCC(O)c1ccc(O)cc1 (centres undefined)	inactive	inactive	–	inactive	39.9 µM (active)	70.9 µM (active) and inactive	inactive	inactive	inactive	–
O=[N+]([O-])c1cc([As](=O)(O)O)ccc1O	inactive	inactive	inactive	inactive	inactive	–	inactive	inactive	inactive	–
CCCCC(CC)C(=O)Cl (centres undefined)	inactive	inactive	–	inactive	inactive	inactive	inactive and 63.3 µM (active)	inactive	inactive	–
Cc1cccc(N)c1C	inactive	inactive	–	inactive	71 µM (active)	inactive and 31.7 µM (active)	36.9 µM (active) and 20 µM (active)	inactive	36.9 µM (active)	–
OC[C@@H](O)[C@H]1O[C@@H]2O[C@H](C(Cl)(Cl)Cl)O[C@@H]2[C@H]1O	inactive	inactive	–	inactive	inactive	35.5 µM (active) and inactive	inactive	inactive	inactive	–
ClC(Cl)c1ccccc1	inactive	inactive	inactive	inactive	–	–	inactive	inactive	inactive	–
Cc1cc(Cl)ccc1OC(C)C(=O)O (centres undefined)	inactive	inactive	inactive	inactive	inactive	78.3 µM (active) and inactive	inactive	inactive	inactive	–
Cc1cccc(C)c1N	inactive	inactive	inactive	inactive	11.1 µM (active) and inactive	–	inactive	inactive	inactive	–
O=C(O)C(Br)Br	inactive	inactive	inactive	inactive	inactive	inactive	inactive	inactive	inactive	–
CC12CC1(C)C(=O)N(c1cc(Cl)cc(Cl)c1)C2=O (centres undefined)	inactive	inactive	–	inactive	inactive	22.4 µM (active)	9.99 µM (active) and 14.2 µM (active)	inactive	inactive	–
CC(C)(C)C(=O)CCl	inactive	inactive	inactive	inactive	inactive	–	inactive	inactive	inactive	inactive

SMILES	Potency [1]	Potency [2]	Potency [3]	Potency [4]	Potency [5]	Potency [6]	Potency [7]	Potency [8]	Potency [9]	Potency [10]
CCSC(=O)N1CCCCCC1	inactive	inactive	–	inactive	30.8 µM (active) and inactive	34.6 µM (active)	inactive	inactive	30.8 µM (active) and inactive	38.8 µM (active) and inactive
COS(=O)(=O)OC	inactive	inactive	inactive	inactive	inactive	inactive	inactive	inactive	inactive	inactive
CSc1nnc(C(C)(C)C)c(=O)n1N	inactive	inactive	inactive	inactive	31.4 µM (active)	–	–	inactive	inactive	–
O=C(O)COc1ccccc1	inactive	inactive	inactive	inactive	inactive	inactive	inactive	inactive	inactive	inactive
Cl[C@H]1OCCO[C@@H]1Cl	inactive	inactive	inactive	inactive	19.6 µM (active)	–	inactive	inactive	inactive	inactive
COC(C)(C)CCCC(C)C/C=C/C(C)=C/C(=O)OC(C)C (centres undefined)	inactive	inactive	inactive	inactive	inactive	24.5 µM (active)	inactive	inactive	inactive	–
Oc1c(Br)cc(Br)cc1Br	inactive	inactive	inactive	inactive	inactive	inactive	35.7 µM (active) and 63.3 µM (active) and inactive	inactive	inactive	63.4 µM (active) and 39.9 µM (active) and inactive
OCc1ccco1	inactive	inactive	–	inactive	inactive	inactive	inactive	inactive	inactive	inactive and 44.8 µM (active)
COP(=S)(OC)Oc1ccc(SC)c(C)c1	inactive	inactive	inactive	inactive	39.5 µM (active) and 39.9 µM (active)	1.57 µM (active) and 710 nM (active) and 1.1 µM (active)	1.98 µM (active) and 2.24 µM (active) and 1.62 µM (active)	inactive	–	–
C/C=C/c1ccc2c(c1)OCO2	inactive	inactive	inactive	inactive	inactive	inactive and 79.6 µM (active)	39.9 µM (active)	inactive	inactive	inactive
CN(C)C(=O)Nc1cccc(C(F)(F)F)c1	inactive	–	–	inactive	inactive	inactive	2.88 µM (active) and 3.99 µM (active)	inactive	inactive	inactive
Cc1cc(O)ccc1Cl	inactive	inactive	–	inactive	inactive	–	36.2 µM (active) and 44.8 µM (active) and 17.4 µM (active)	inactive	inactive	–
CCCOC(=O)c1ccccc1C(=O)OCCC	inactive	–	inactive	inactive	inactive	–	2.03 µM (active) and 3.17 µM (active)	inactive	inactive	–
CC(=O)/C=C/c1ccccc1	inactive	–	–	inactive	inactive and 35.6 µM (active)	78.2 µM (active)	31.7 µM (active) and 39.9 µM (active)	inactive	inactive	inactive
Nc1nc(N)nc(NC2CC2)n1	inactive	–	–	inactive	inactive	inactive	inactive	inactive	inactive	inactive
CNC(=O)Oc1cccc2ccccc12	2.22 µM (active) and inactive	–	3.56 µM (active)	inactive and 89.4 µM (active)	39.6 µM (active) and inactive	–	3.14 µM (active) and 8.94 µM (active)	inactive	inactive	28 µM (active) and inactive
O=C/C=C/c1ccccc1	inactive	–	inactive and 36 µM (active)	inactive	inactive	–	inactive and 39.9 µM (active)	inactive	inactive	inactive
O=C(O)Cc1ccccc1	inactive	inactive	–	inactive	40 µM (active) and 12.3 µM (active)	–	63.4 µM (active) and inactive	inactive	inactive	inactive
Clc1cnc(Oc2ccc(Oc3ncc(Cl)cc3Cl)cc2)c(Cl)c1	inactive	–	inactive	inactive	inactive	inactive	24.9 µM (active) and inactive	19.5 µM (active)	inactive	–
